# Data as given in ChEMBL document CHEMBL4513216, “Probing the Open Global Health Chemical Diversity Library for Multistage-Active Starting Points for Next-Generation Antimalarials” (ACS Infect Dis, 2020).
# Screen size: about 69,000 compounds; about 8,600 (12%) showed an effect of 50% or more. What follows is part of a selection rich in strong results, with near analogues and random picks from the rest.
# Tested on: Plasmodium berghei
# Assay: Screen against P. berghei liver stage (PbLuc), transformed with Luciferase, at 10uM
# Assay type: functional, HepG2
# Conditions: tested at 10 uM
row,Compound,INHIBITION [%]
1,Cc1nccn1Cc1nnc(C2CCCN(c3cnccn3)C2)n1C (configuration not stated),11.5
2,O=C(c1ncccn1)N1CCC2(CC1)COC(COc1ccccn1)C2 (configuration not stated),12.6
3,Cc1nn(C)c(C)c1NC(=O)c1cccc(CN2CC[C@H](O)C2)c1,56.6
4,Cc1nc(C2(O)CCCNCC2)sc1CCOc1ccccc1F (configuration not stated),0.301
5,COc1cccc2c1OCC(NCCc1cnn(-c3ccccc3)c1)C2 (configuration not stated),77.6
6,N#CC1(NC(=O)c2cc(Cl)c3c(c2)OCCCO3)CCC1,-14.2
7,COc1ncccc1CNC1CCc2c(ccc(=O)n2CC2CC2)C1 (configuration not stated),55.7
8,Cc1noc(C)c1CN1CCC2(CC1)CCN(C(=O)c1cscn1)C2,40.8
9,COc1ccccc1C1Cn2c(C)cnc2CN1Cc1c[nH]nc1C (configuration not stated),-14.2
10,CSc1ccccc1C(=O)NCc1cc2n(n1)CCCN(CC(C)C)C2,38.2
11,CCCc1noc(C2CC(=O)N(C(C)(C)C)C2)n1 (configuration not stated),31.9
12,CCc1cc(N2CCC(NC3CN4CCC3CC4)CC2)nc(N(C)C)n1 (configuration not stated),62.4
13,Cc1ccccc1N1CC(c2nnc(N)s2)CC1=O (configuration not stated),-37.1
14,CN1CCCc2cc(-c3cncn3CC(=O)NC(C)(C)C)ccc21,18.3
15,COc1cc(F)ccc1C(C(=O)O)N(C)CCN1CCCC1 (configuration not stated),40.9
16,CN1[C@@H](C(=O)NCC2CC2)C[C@@H]2CN(Cc3ccoc3)C[C@@H]21,1.34
17,O=C(Cc1ccccc1)N1CCC2(CCN2Cc2ccc(F)cc2)C1 (configuration not stated),1.34
18,CCn1nc2c(cc1=O)CN(CC(=O)N(C)c1nccs1)CC2,50.7
19,O=C(NCCNc1cnccn1)N1CCN(c2nccs2)CC1,29.2

row,Compound,INHIBITION [%]
1,O=C(c1cc(-n2cccn2)ccn1)N1CCOc2ncccc21,30.5
2,COCC1CC2(CCN(C(=O)c3cncc(C)c3)CC2)CO1 (configuration not stated),-26.1
3,CC(C)N(C)C(=O)C1=NOC2(CCN(C(=O)c3cccn3C)C2)C1 (configuration not stated),13.3
4,CN(C)c1ncc(NC(=O)c2cccc(Nc3cnn(C)c3)c2)cn1,36.5
5,CN(CCCNC(=O)N1CCCC1c1ccsc1)c1ccccn1 (configuration not stated),52
6,COCCN1CCCC(CCCc2ccccn2)(C(N)=O)C1 (configuration not stated),-58.7
7,CCn1nc(C)c(CCNC(=O)C2CCCN(C(C)=O)C2)c1C (configuration not stated),-20.2
8,Cc1nccn1-c1cccc(C2CCCN2S(=O)(=O)N(C)C)n1 (configuration not stated),53
9,CN1CCOC(CNC(=O)CCCOc2cccc(F)c2)C1 (configuration not stated),-5.2
10,Cc1ccc(CN2CCOC3(CCN(C(=O)C4CC=CC4)CC3)C2)cc1,55.6
11,CC(C)CCN(C)Cc1nc2c(cnn2C)c(=O)[nH]1,-21.05
12,O=C1CCCN1c1cccc(N2CCC(NCCc3cscn3)CC2)c1,14.3
13,Cc1ccc2c(ccn2CC(=O)NC[C@@H]2CCCN3CCCC[C@H]23)c1,47.4
14,COc1cc(C)c(S(=O)(=O)CC(=O)N(C)C(C)C)cc1OC,11.5
15,Cc1cc(CN2CC[C@H]3C[C@H](C(=O)Nc4cccnc4C)O[C@@H]3C2)no1,48.6
16,CCN1C[C@H]2CCN(C(C)=O)CC[C@H]2S1(=O)=O,-26.8
17,CCC1=NC(SCC(=O)c2ccccc2)c2cc(CC)sc2N1 (configuration not stated),79.7
18,CCCS(=O)(=O)NCC(C)(O)c1ccsc1 (configuration not stated),20.9
